Measured values published in PubChem BioAssay AID1159580 (chemical genetic matrix, 2015).
Values joined by “and” are separate entries in the source; they are usually repeats but may differ in a detail not shown here. Equal values may be shown once. The whole screen tested about 5,500 compounds, of which about 2,000 (36%) were called active. Another 18% or so got no clear call; they are omitted. Cut-off read from the data, not from the text of the source: active = normalized growth mostly below about 0.91 (no sharp cut-off); inconclusive = no clear call, values can overlap the other calls; inactive = mostly above about 0.92. The list shows a part of the results.

Experiment: chemical genetic growth profiling, strain panel (AID 1159580);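 note: tested at 20 µM; growth read once vehicle control cultures reached saturation at 30 °C; 1 = growth at the plate median or of vehicle wells; lower values mean less growth of the strain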
Details: growth OD

Measured: normalized growth

NC(=O)CN1CCCC1=O
inactive: S. cerevisiae deletion strains, locus YKL009W, strain mrt4, hits give low values 1.01 | S. cerevisiae deletion strains, locus YKL068W, hits give low values 1 | S. cerevisiae deletion strains, locus YKL085W, strain MDH1 (second series), hits give low values 1.02 | S. cerevisiae deletion strains, locus YKL085W, strain MDH1, hits give low values 1.02 | S. cerevisiae deletion strains, locus YKL160W, strain elf1, hits give low values 0.967 | S. cerevisiae deletion strains, locus YKL190W, strain CNB1, hits give low values 1 | S. cerevisiae deletion strains, locus YKR001C, strain vps1, hits give low values 1.01 | S. cerevisiae deletion strains, locus YKR026C, strain gcn3, hits give low values 0.992 | S. cerevisiae deletion strains, locus YKR091W, strain srl3, hits give low values 0.995 | S. cerevisiae deletion strains, locus YLL001W, strain dnm1, hits give low values 0.958 | S. cerevisiae deletion strains, locus YLL026W, hits give low values 0.999 | S. cerevisiae deletion strains, locus YLL041C, strain sdh2, hits give low values 0.992 | S. cerevisiae deletion strains, locus YLR027C, strain aat2, hits give low values 0.999 | S. cerevisiae deletion strains, locus YLR039C, strain RIC1, hits give low values 1.01 | S. cerevisiae deletion strains, locus YLR058C, strain SHM2, hits give low values 1.01 | S. cerevisiae deletion strains, locus YLR102C, strain apc9, hits give low values 1.01 | S. cerevisiae deletion strains, locus YLR113W, strain HOG1, hits give low values 0.954 | S. cerevisiae deletion strains, locus YLR221C, strain rsa3, hits give low values 0.989 | S. cerevisiae deletion strains, locus YLR258W, strain gsy2, hits give low values 0.99 | S. cerevisiae deletion strains, locus YLR262C, strain YPT6 (second series), hits give low values 0.987 | S. cerevisiae deletion strains, locus YLR262C, strain YPT6, hits give low values 1.02 | S. cerevisiae deletion strains, locus YLR268W, strain sec22, hits give low values 1.01 | S. cerevisiae deletion strains, locus YLR320W, strain mms22, hits give low values 0.958 | S. cerevisiae deletion strains, locus YLR330W, strain CHS5, hits give low values 0.996 | S. cerevisiae deletion strains, locus YLR342W, strain FKS1 (second series), hits give low values 1.02 | S. cerevisiae deletion strains, locus YLR342W, strain FKS1, hits give low values 0.98 | S. cerevisiae deletion strains, locus YLR357W, strain rsc2, hits give low values 0.977 | S. cerevisiae deletion strains, locus YLR370C, strain arc18, hits give low values 0.99 | S. cerevisiae deletion strains, locus YLR371W, strain rom2, hits give low values 1.01 | S. cerevisiae deletion strains, locus YLR384C, strain iki3, hits give low values 0.977 | S. cerevisiae deletion strains, locus YLR418C, strain cdc73, hits give low values 1.01 | S. cerevisiae deletion strains, locus YML016C, strain PPZ1, hits give low values 0.999 | S. cerevisiae deletion strains, locus YML032C, strain rad52, hits give low values 1.01 | S. cerevisiae deletion strains, locus YML120C, strain ndi1, hits give low values 0.983 | S. cerevisiae deletion strains, locus YML124C, strain tub3, hits give low values 1.01 | S. cerevisiae deletion strains, locus YMR058W, strain fet3, hits give low values 0.988 | S. cerevisiae deletion strains, locus YMR078C, strain ctf18, hits give low values 1 | S. cerevisiae deletion strains, locus YMR125W, strain sto1, hits give low values 0.996 | S. cerevisiae deletion strains, locus YMR129W, hits give low values 1 | S. cerevisiae deletion strains, locus YMR205C, strain PFK2, hits give low values 0.973 | S. cerevisiae deletion strains, locus YMR223W, strain ubp8, hits give low values 1.01 | S. cerevisiae deletion strains, locus YMR231W, strain pep5, hits give low values 0.997 | S. cerevisiae deletion strains, locus YMR263W, strain SAP30, hits give low values 0.993 | S. cerevisiae deletion strains, locus YMR307W, strain GAS1, hits give low values 1.06 | S. cerevisiae deletion strains, locus YNL067W, strain RPL9B, hits give low values 1.01 | S. cerevisiae deletion strains, locus YNL071W, strain lat1, hits give low values 0.991 | S. cerevisiae deletion strains, locus YNL128W, strain TEP1, hits give low values 1.05 | S. cerevisiae deletion strains, locus YNL153C, strain GIM3, hits give low values 0.979 and 1.17 | S. cerevisiae deletion strains, locus YNL175C, strain NOP13, hits give low values 0.997 | S. cerevisiae deletion strains, locus YNL183C, strain NPR1, hits give low values 0.915 | S. cerevisiae deletion strains, locus YNL197C, strain WHI3, hits give low values 1.01 | S. cerevisiae deletion strains, locus YNL209W, strain ssb2, hits give low values 0.998 | S. cerevisiae deletion strains, locus YNL224C, strain SQS1, hits give low values 0.995 | S. cerevisiae deletion strains, locus YNL233W, strain BNI4, hits give low values 0.985 | S. cerevisiae deletion strains, locus YNL248C, strain rpa49, hits give low values 0.982 | S. cerevisiae deletion strains, locus YNL250W, strain rad50, hits give low values 1 | S. cerevisiae deletion strains, locus YNL271C, strain bni1, hits give low values 1.01 | S. cerevisiae deletion strains, locus YNL298W, strain CLA4, hits give low values 1.03 | S. cerevisiae deletion strains, locus YNL307C, strain MCK1, hits give low values 1.03 | S. cerevisiae deletion strains, locus YNL322C, strain KRE1 (second series), hits give low values 0.992 | S. cerevisiae deletion strains, locus YNL322C, strain KRE1, hits give low values 1 | S. cerevisiae deletion strains, locus YNR049C, strain mso1, hits give low values 0.99 | S. cerevisiae deletion strains, locus YNR052C, strain pop2, hits give low values 1.01 | S. cerevisiae deletion strains, locus YOL006C, strain TOP1, hits give low values 1.04 | S. cerevisiae deletion strains, locus YOL012C, strain htz1 0.826 | S. cerevisiae deletion strains, locus YOL147C, strain pex11, hits give low values 1.01 | S. cerevisiae deletion strains, locus YOR001W, strain rrp6, hits give low values 1.01 | S. cerevisiae deletion strains, locus YOR061W, strain CKA2, hits give low values 1.01 | S. cerevisiae deletion strains, locus YOR069W, strain VPS5, hits give low values 1.01 | S. cerevisiae deletion strains, locus YOR070C, strain gyp1, hits give low values 0.993 | S. cerevisiae deletion strains, locus YOR080W, strain dia2, hits give low values 0.994 | S. cerevisiae deletion strains, locus YOR083W, strain WHI5 (second series), hits give low values 0.99 | S. cerevisiae deletion strains, locus YOR083W, strain WHI5, hits give low values 0.968 | S. cerevisiae deletion strains, locus YOR106W, strain vam3, hits give low values 0.967 | S. cerevisiae deletion strains, locus YOR136W, strain idh2, hits give low values 1 | S. cerevisiae deletion strains, locus YOR144C, strain elg1, hits give low values 0.998 | S. cerevisiae deletion strains, locus YOR184W, strain ser1, hits give low values 1 | S. cerevisiae deletion strains, locus YOR231W, strain MKK1, hits give low values 0.984 | S. cerevisiae deletion strains, locus YOR265W, strain rbl2, hits give low values 0.992 | S. cerevisiae deletion strains, locus YOR270C, strain vph1, hits give low values 0.97 | S. cerevisiae deletion strains, locus YOR290C, strain snf2, hits give low values 0.99 | S. cerevisiae deletion strains, locus YOR316C, strain cot1, hits give low values 1.02 | S. cerevisiae deletion strains, locus YPL051W, strain arl3, hits give low values 0.99 | S. cerevisiae deletion strains, locus YPL055C, strain LGE1, hits give low values 0.968 | S. cerevisiae deletion strains, locus YPL078C, strain atp4, hits give low values 0.979 | S. cerevisiae deletion strains, locus YPL106C, strain sse1, hits give low values 0.958 | S. cerevisiae deletion strains, locus YPL240C, strain hsp82, hits give low values 0.999 | S. cerevisiae deletion strains, locus YPL241C, strain CIN2, hits give low values 1.01 and 1 | S. cerevisiae deletion strains, locus YPL256C, strain CLN2, hits give low values 0.979 | S. cerevisiae deletion strains, locus YPR119W, strain clb2, hits give low values 1 | S. cerevisiae deletion strains, locus YPR141C, strain kar3, hits give low values 1.01 | S. cerevisiae deletion strains, locus YPR163C, strain tif3, hits give low values 1.01 | S. cerevisiae deletion strains, locus YPR167C, strain met16, hits give low values 1 | S. cerevisiae deletion strains, strain wtn01, hits give low values 1.01 | S. cerevisiae strains, strain wild type, hits give low values 1
